# Source: PubChem (several laboratories)
# A selection: hits, their analogues and other compounds. The true share with any hit is near 1.4%.
# MCL1 BIM primary – inhibitors of MCL1 binding to BIM-BH3, primary screen, biochemical, fluorescence polarization | Induced myeloid leukemia cell differentiation protein Mcl-1 (Homo sapiens), Q07820 | GST-MCL1 / FITC-Bim-BH3 fluorescence polarization | inhibition, % at 10.9 µM | hit rate 0.68% among 320,000;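 active means inhibition above the mean inhibition of all tested compounds plus 3 SD, set per campaign, cut at about 40% in these data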;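 further: 0% = DMSO wells and 100% = unlabeled Bim-BH3 peptide control; higher means more loss of mP so more displacement of Bim peptide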
# Target sequence (Q07820 whole entry, looked up): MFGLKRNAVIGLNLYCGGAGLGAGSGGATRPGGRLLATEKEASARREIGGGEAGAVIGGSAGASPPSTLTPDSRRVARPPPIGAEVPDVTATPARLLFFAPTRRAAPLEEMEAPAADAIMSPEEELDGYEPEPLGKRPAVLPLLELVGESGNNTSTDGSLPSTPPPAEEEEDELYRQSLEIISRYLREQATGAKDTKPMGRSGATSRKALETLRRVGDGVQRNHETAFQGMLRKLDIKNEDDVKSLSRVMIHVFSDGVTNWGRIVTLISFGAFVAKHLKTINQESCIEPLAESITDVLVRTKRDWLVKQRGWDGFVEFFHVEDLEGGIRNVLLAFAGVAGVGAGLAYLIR
# E coli Lon inh – inhibitors of E. coli Lon protease, primary screen, biochemical, fluorescence polarization. P0A9M0. purified E. coli Lon protease. inhibition, % at 7.94 µM. hit rate 0.42% among 360,000; in the data active means inhibition above about 13%, passing the limit was not always enough;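 further: 0% = enzyme with probe and DMSO and 100% = no enzyme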
# GLD-1 RNA inh – GLD-1/TGE RNA complex disruptors, primary screen, biochemical, fluorescence polarization | Female germline-specific tumor suppressor gld-1 (Caenorhabditis elegans), Q17339 | purified GLD-1 + fluorescein TGE RNA | inhibition, % at 5.96 µM | hit rate 0.44% among 320,000;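 active means percent inhibition above a per-plate cutoff, the plate mean of test compounds plus 3 SD, cut at about 30% in these data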;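 further: 0% = DMSO wells with GLD-1 and probe and 100% = wells lacking GLD-1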
# Bcl-xL primary – inhibitors of human Bcl-xL, primary screen, biochemical, fluorescence polarization, HTS | GST-Bcl-xL / FITC-Bim BH3 peptide fluorescence polarization | inhibition, % at 10.9 µM | hit rate 0.7% among 320,000 | AID 2129, 2009;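 active means inhibition above the mean of all tested compounds plus 3 SD, cutoff set per campaign, cut at about 30% in these data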;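 further: 0% = DMSO wells and 100% = unlabeled Bim-BH3 peptide competitor; inhibitors lower millipolarization by displacing the labeled peptide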
# Target sequence (Q07817 whole entry, looked up): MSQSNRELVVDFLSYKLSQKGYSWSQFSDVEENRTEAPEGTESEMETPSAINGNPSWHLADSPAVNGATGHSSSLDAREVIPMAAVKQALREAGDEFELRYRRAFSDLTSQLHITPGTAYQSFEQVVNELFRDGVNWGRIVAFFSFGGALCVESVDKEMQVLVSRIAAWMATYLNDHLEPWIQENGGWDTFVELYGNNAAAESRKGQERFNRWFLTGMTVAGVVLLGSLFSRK
# MEX-5 binding – MEX-5 zinc finger RNA-binding disruptors – biochemical, C. elegans, fluorescence polarization, MLPCN library, primary screen; activity score (negative = inhibition of binding), % at 10 µM; hit rate 0.38% among 300,000; AID 1832, 2009; MEX-5/FITC-TCR2 RNA binding; active compounds read low;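 active means inhibition past about -25% in most replicates, and total fluorescence under double the plate's negative control median, limit read from the data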;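 further: 0% = DMSO and -100% = 5 µM competing unlabeled TCR2 RNA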
# Bcl-xL conf – Bcl-xL inhibitors blocking Bim BH3 binding, confirmation, counter-screen for MCL1 inhibitor project, biochemical, fluorescence polarization. shares compounds with MCL1 BIM primary. GST-Bcl-xL / FITC-Bim BH3 peptide FP binding. inhibition, % at 10.9 µM. hit rate 54% among 1,700. AID 2166, 2009;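 active means inhibition above a cutoff equal to the mean inhibition of all tested compounds plus 3 SD, cut at about 30% in these data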;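 further: 0% = DMSO wells and 100% = unlabeled Bim BH3 control peptide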
# MCL1 BIM confirm – inhibitors of MCL1 binding to BIM-BH3, confirmation, biochemical, fluorescence polarization, triplicate. shares compounds with MCL1 BIM primary. GST-MCL1 / FITC-Bim-BH3 fluorescence polarization. inhibition, % at 10.9 µM. hit rate 61% among 1,700;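 active means inhibition above the average of all tested compounds plus 3 SD, cut at about 40% in these data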;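 further: 0% = DMSO wells and 100% = unlabeled Bim-BH3 control peptide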
# Numbers without * were called inactive; ? = inconclusive; nt = no result shown; + = active, no number.
SMILES,MCL1 BIM primary,E coli Lon inh,GLD-1 RNA inh,Bcl-xL primary,MEX-5 binding,Bcl-xL conf,MCL1 BIM confirm
CC(C)N1CC=C2C(C#N)=C(N)C(C#N)(C#N)[C@H](c3ccoc3)[C@H]2C1,183.2*,nt,85.0*,157.6*,?,78.4*,100.1*
Cc1ccc(NC(=O)CSc2ccc(-c3ccc(-n4cccn4)cc3)nn2)c(C)c1,4.9,-7.4,-0.7,7.2,0.2,nt,nt
CC(Sc1nc2c(c(=O)[nH]1)CCCC2)C(=O)Nc1ccc(S(N)(=O)=O)cc1 (configuration not stated),30.3,4.6,-4.3,0.8,-0.3,nt,nt
Cc1ccc(-c2ccc(/C=C(\C#N)C(N)=S)n2C)cc1,68.2*,-23.2,-32.6,67.4*,nt,9.2,3.7
O=C(Cc1cccs1)Nc1nnc(CCc2ccccc2)s1,5.1,-6.1,3.7,-0.4,-0.1,nt,nt
CCCc1cc(=O)oc2cc(C)cc(OCC(=O)N[C@@H](CSCc3ccccc3)C(=O)O)c12,7.0,-10.0,-1.8,6.0,-0.6,nt,nt
O=C(NC1CCCCCC1)c1cc(S(=O)(=O)N2CCCCC2)ccc1N1CCOCC1,3.0,-3.6,14.9,8.5,2.9,nt,nt
Cc1ccccc1N1CCN(C2=NC(=O)/C(=C\c3cccs3)S2)CC1,46.0*,-1.7,4.4,7.9,-0.7,10.8,21.8
O=C(CNc1cccc2ccccc12)N/N=C/c1ccc(C(=O)O)cc1,68.3*,-2.1,5.8,6.7,-3.9,13.0,52.1*
COc1cccc(OCCCOc2ccccc2C(C)C)c1,2.1,-7.3,2.9,4.6,-1.7,nt,nt
COC1CCN(Cc2c(C(=O)N3CCN(C4CCCCC4)CC3)nc3ccccn23)CC1,49.4*,8.1,24.5,43.3*,-4.0,15.9,14.6
Cc1cccn2c(=O)c(C=O)c(N3CCN(c4ccccc4)CC3)nc12,59.7*,5.0,-0.1,37.1*,-9.1,39.0*,48.6*
O=C(O)c1ccc(S(=O)(=O)Nc2ccc(O)c(Sc3nc4ccccc4s3)c2)cc1,42.5*,-4.2,6.7,26.5,-4.5,29.3,59.3*
Cc1cc(Br)cn2c(Cc3ccsc3)c(-c3cccc(Cl)c3)nc12,nt,-4.8,nt,nt,nt,nt,nt
CC1CCCN(CC(=O)Nc2ccc(S(=O)(=O)N3C(C)CCCC3C)cc2)C1 (configuration not stated),nt,-11.6,nt,nt,nt,nt,nt
CCCn1c(O)c(N=NC(=O)CNC(=O)c2cccnc2)c2ccccc21,-3.2,8.4,-1.8,0.3,0.8,nt,nt
COC(=O)C1=NN(C(C)(C)CC(C)=O)C2C(=O)N(C3CCCCC3)C(=O)C12 (configuration not stated),-1.4,-3.4,-3.7,3.2,-0.6,nt,nt
CC(=O)Nc1ccc(NC(=O)C(C)OC(=O)CSCc2cccc(Cl)c2)cc1 (configuration not stated),-1.8,3.9,4.4,-1.8,-1.0,nt,nt
Cc1ccc2[nH]c3c(c2c1)CN(C(=O)CN1CCN(c2ccccn2)CC1)CC3,58.1*,3.3,37.7*,65.6*,-9.9,13.4,15.0
COc1ccc(Cl)cc1N(CC(=O)N1CCC(C)CC1)S(C)(=O)=O,65.3*,-7.5,-3.1,1.1,2.0,10.6,16.7
COCCNc1c(-c2ccc(OC)cc2)nc2ccc(Cl)cn12,23.3,-10.1,22.7,23.9,-13.8,nt,nt
CN1CCc2cccc3c2[C@@H]1Cc1ccc(O)c(O)c1-3,70.5*,3.2,10.8,48.7*,nt,13.4,29.3
O=C(NCCO)c1ccc2nc(-c3ccco3)c(-c3ccco3)nc2c1,56.5*,18.4,20.6,42.9*,-38.7*,59.6*,77.4*
COc1cc(-c2nnc(SCc3cc(=O)oc4cc(O)c(O)cc34)o2)cc(OC)c1OC,61.8*,2.9,-3.7,6.2,-3.2,14.3,60.6*
CN(C)C=Nc1c(Br)cc(Br)c2nonc12,69.0*,-88.3,-6.7,91.5*,?,90.2*,115.5*
SMILES,MCL1 BIM primary,E coli Lon inh,GLD-1 RNA inh,Bcl-xL primary,MEX-5 binding,Bcl-xL conf,MCL1 BIM confirm
COCc1ccc(C(=O)N2CCCC(N(C)CCc3ccccc3)C2)s1 (configuration not stated),nt,-18.9,nt,nt,nt,nt,nt
COc1ccc(OC)c(NC(=O)c2ccccc2N(Cc2ccccc2)S(C)(=O)=O)c1,1.2,8.0,5.0,4.3,-1.7,nt,nt
O=C(COC(=O)c1ccc2ncsc2c1)Nc1cc([N+](=O)[O-])ccc1Cl,42.2*,-22.3,-2.5,-7.8,nt,-6.5,-17.7
CCOc1cc(Br)c(Br)c(C=Nc2ccc(NC(C)=O)cc2)c1O,44.2*,4.2,2.9,31.1*,-1.9,71.0*,116.4*
CCCCC1=CC2=C(c3ccco3)C(=O)C(C)(OC(=O)c3ccc(OC)cc3)C(=O)C2=CN1CCCOC(C)C (configuration not stated),65.4*,-1.8,50.9*,63.4*,-0.3,72.4*,90.5*
COc1ccc(C(NC(=O)C2CCN(CCOc3ccc(Cl)cc3Cl)CC2)c2ccccn2)cc1 (configuration not stated),nt,2.6,nt,nt,nt,nt,nt
CS(=O)(=O)Nc1ccc(C(=O)Nc2cccc([N+](=O)[O-])c2)cc1,1.6,-7.7,1.0,-2.0,-3.6,nt,nt
Cc1ccc2[nH]c3c(c2c1)CN(C(=O)CN1CC(C)OC(C)C1)CC3 (configuration not stated),61.6*,-52.7,-1.2,60.6*,nt,51.0*,59.7*
CC(C)C1Cc2c(C#N)c(N)sc(=S)c2CO1 (configuration not stated),63.8*,1.0,65.9*,66.8*,2.0,22.9,16.6
CCN1CCN(c2cc(N3CCN(C(=O)c4ccco4)CC3)c3c4c(onc24)-c2ccccc2C3=O)CC1,102.8*,9.5,18.6,91.7*,5.7,52.1*,19.8
C/C(=N/NC(=O)c1cc2ccccc2cc1O)C1C(=O)c2ccccc2C1=O,40.9*,-5.1,0.3,13.5,2.0,7.1,41.2*
COC(=O)\C(C(C)=O)=C(/C=C/C=C/C=C/N(C)C)N(C)C,49.6*,2.4,19.2,28.2,nt,15.2,-3.4
Cc1cc(C=O)c2c(c1)C=CC1(Oc3ccccc3C(=O)N1C)O2 (configuration not stated),52.9*,nt,108.8*,58.3*,-1.7,11.3,14.9
